Test results published in PubChem BioAssay (NCATS).
Inconclusive results are not listed. Entries that show only a call come without a potency. Calls of active or inactive are those of the source. Calls follow the shape of the dose curve; as a rule, active = well fitted cell-killing curve with a large enough effect; inconclusive = small, poorly fitted or top-dose-only effect, or effect the other way; inactive = no such curve, though single readings can be large or run the other way.

Columns and labels:
[1] = Viability qHTS for spleen associated tyrosine kinase inhibitor (SYKi) naive MV4-11 cells (AID 1963823); conditions: MV4-11 AML viability, CellTiter-Glo luminescence, 72 h; series mostly up to 45 µM; also: nearly all actives have a fitted effect of over 40% in size
In short: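 In this viability screen, compounds acted on SYK inhibitor naive MV4-11 cells for three days (72 hr, 37 C). Remaining viable cells were measured by CellTiter-Glo luminescence following a 10 min room-temperature development.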

[2] = Viability qHTS for spleen associated tyrosine kinase inhibitor (SYKi) drug resistant MV4-11 cells (AID 1963824); conditions: SYKi-resistant MV4-11 viability, CellTiter-Glo, 72 h; series mostly up to 45 µM; also: nearly all actives have a fitted effect of over 35% in size
In short: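 SYK inhibitor-resistant MV4-11 AML cells, 500 per well, added to predispensed compounds and incubated 72 hr at 37 C, 5% CO2. Viability measured by CellTiter-Glo luminescence after 10 min at room temperature.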
Potency is read from the fitted curve at half-maximal effect.

Row | Compound | Potency [1] | Potency [2] | viability (% of control) [1] | viability, % of control [2]
1 | COc1cnc(-n2cnc(C)n2)c2[nH]cc(C(=O)C(=O)N3CCN(C(=O)c4ccccc4)CC3)c12 | inactive | inactive |  | 
2 | C[C@H](Oc1cc(-n2cnc3ccc(CN4CCN(C)CC4)cc32)sc1C(N)=O)c1ccccc1C(F)(F)F | 1.03 µM (active) | 0.58 µM (active) |  | 
3 | CC1OC(OC2C(OC3C(O[C@H]4CC[C@@]5(C)C(CC[C@]6(C)C5CC=C5C7CC(C)(C)CC(O)[C@]7(C)CC[C@]56C)C4(C)C)OC(C(=O)O)C(O)C3O)OCC(O)C2O)C(O)C(O)C1O (some centres undefined) |  |  | 90.6% [at 9.25 µM] (inactive) | 94.4% [at 9.25 µM] (inactive)
4 | Cc1ccc(C(=O)N(CCCN)C(c2oc3cc(Cl)ccc3c(=O)c2Cc2ccccc2)C(C)C)cc1 (centres undefined) | inactive | inactive |  | 
5 | CC(C)(F)CC(NC(c1ccc(-c2ccc(S(C)(=O)=O)cc2)cc1)C(F)(F)F)C(=O)NC1(C#N)CC1 (centres undefined) | inactive | 3.66 µM (active) |  | 
6 | CCC[C@@H]1C[C@@H](C(=O)N[C@H](C(C)Cl)[C@H]2O[C@H](SC)[C@H](O)[C@@H](O)[C@H]2O)N(C)C1 (some centres undefined) | inactive | inactive |  | 
7 | C[C@@H]1O[C@@H](OC[C@H]2O[C@@H](OC(CCCCc3ccc(O)cc3)CCc3ccc(O)cc3)[C@H](O)[C@@H](O)[C@@H]2O)[C@H](O)[C@H](O)[C@H]1O (some centres undefined) | inactive | inactive |  | 
8 | c1cc(NCCc2c[nH]c3ccccc23)cc(Nc2ccncc2)c1 | 0.58 µM (active) | 0.651 µM (active) |  | 
9 | CC1=C(C)C(=O)C(CCCCC#CCCCC#CCO)=C(C)C1=O | 11.9 µM (active) | 13.3 µM (active) |  | 
10 | CC(/C=C/[C@]1(O)[C@@]2(C)CO[C@@]1(C)C[C@@H](O)C2)=C\C(=O)O[C@@H]1O[C@H](CO)[C@@H](O)[C@H](O)[C@H]1O | inactive | inactive |  | 
11 | O=C(c1ccc2nccnc2c1)N1CCCCC1 | inactive | inactive |  | 
12 | Cc1ccc(NC(=O)c2cccc(C(C)(C)C#N)c2)cc1Nc1ccc2ncn(C)c(=O)c2c1 | 1.18 µM (active) | 1.48 µM (active) |  | 
13 | CC(CN1c2ccccc2Sc2ccccc21)N(C)C (centres undefined) | inactive | inactive |  | 
14 | O=C1COc2nccc(-c3ccccc3F)c2CN1Cc1cc(C(F)(F)F)cc(C(F)(F)F)c1 | 11.6 µM (active) | 16.4 µM (active) |  | 
15 | CC1=C2C=C(CO)C(CO)CCC2(C)CCC1=O (centres undefined) | inactive | inactive |  | 
16 | COC1OC(=O)C2=C1C1(C)CCCC(C)(C)C1CC2O (centres undefined) | inactive | inactive |  | 
17 | Brc1ccc([C@H]2CN3CCSC3=N2)cc1 | inactive | inactive |  | 
18 | O=C(OCC1=CC(O)C2C=CO[C@@H](O[C@@H]3O[C@H](CO)[C@@H](O)[C@H](O)[C@H]3O)C12)c1ccccc1 (some centres undefined) | inactive | inactive |  | 
19 | CC(/C=C/C=C(\C)C(=O)O[C@@H]1O[C@H](CO[C@@H]2O[C@H](CO)[C@@H](O)[C@H](O)[C@H]2O)[C@@H](O)[C@H](O)[C@H]1O)=C\C=C\C=C(C)\C=C\C=C(/C)C(=O)O[C@@H]1C[C@](O)(C(=O)O)C[C@@H](O)[C@H]1OC(=O)/C=C/c1ccc(O)c(O)c1 |  |  | 78.4% [at 9.25 µM] (inactive) | 91.1% [at 9.25 µM] (inactive)

Row | Compound | Potency [1] | Potency [2] | viability (% of control) [1] | viability, % of control [2]
20 | Cc1cc(N(C)C)ccc1-c1nc2ccc(-c3nc4ccc(N5CCN(C)CC5)cc4[nH]3)cc2[nH]1 | 0.411 µM (active) | 0.184 µM (active) |  | 
21 | CN(C)C(CCOc1cccc2ccccc12)c1ccccc1 (centres undefined) | 18.4 µM (active) | 14.6 µM (active) |  | 
22 | CC1CCC2C(C)(C)[C@H](O)CC[C@]2(C)C12Cc1c(O)cc3c(c1O2)CN(C(CCC(=O)O)C(=O)O)C3=O (some centres undefined) | inactive | inactive |  | 
23 | O=C(Nc1ccc(S(=O)(=O)C(F)(F)F)cc1)C1=CCN(c2ncccc2C(F)(F)F)CC1 | 5.8 µM (active) | 3.66 µM (active) |  | 
24 | COC(=O)C1=COC(OC2OC(CO)C(O)C(O)C2O)C2C(C)CC(=O)C12O (centres undefined) | inactive | inactive |  | 
25 | COc1cc(/C=C/C(=O)OC[C@H]2O[C@@](CO)(O[C@H]3O[C@H](CO)[C@@H](O)[C@H](O)[C@H]3O)[C@@H](OC(=O)/C=C/c3ccc(O)c(OC)c3)[C@@H]2O)ccc1O | inactive | inactive |  | 
26 | O=C1C(Cl)=C(N2CCOCC2)C(=O)N1c1ccc(Cl)c(Cl)c1 | 5.63 µM (active) | 5.02 µM (active) |  | 
27 | O=C(/C=C/c1ccccc1)OCC1=CC[C@@H]2C(C(=O)O)=CO[C@@H](O[C@@H]3O[C@H](CO)[C@@H](O)[C@H](O)[C@H]3O)[C@H]12 | inactive | inactive |  | 
28 | O=C(CCCCCCC(=O)Nc1ccc(C2OC(CSc3nc(-c4ccccc4)c(-c4ccccc4)o3)CC(c3ccc(CO)cc3)O2)cc1)NO (centres undefined) | 7.31 µM (active) | 9.2 µM (active) |  | 
29 | CC1(C)CC[C@]2(C(=O)O)CC[C@]3(C)C(=CCC4[C@@]5(C)CC[C@H](O[C@@H]6O[C@H](C(=O)O)[C@@H](O[C@@H]7OC[C@@H](O)[C@H](O)[C@H]7O)[C@H](O)[C@H]6O)C(C)(C)C5CC[C@]43C)C2C1O (some centres undefined) | inactive | inactive |  | 
30 | CC(NC(=O)CC(=O)O)c1nc2ccccc2c(=O)[nH]1 (centres undefined) | inactive | inactive |  | 
31 | Nc1c(-c2ccccc2)nc(Cl)c2c(O)n[nH]c(=O)c12 | inactive | inactive |  | 
32 | COC(=O)c1cc(CN2CCN(C(=N)N)CC2)cc(C(=O)N2CCN(C(=O)c3ccc(C(=N)N)cc3)CC2)c1 | inactive | inactive |  | 
33 | CC(CCC1C(C(=O)O)=CC(=O)CC1(C)C)O[C@@H]1O[C@H](CO)[C@@H](O)[C@H](O)[C@H]1O (some centres undefined) | inactive | inactive |  | 
34 | CC/C=C\CC1C(CC(=O)O)CCC1OC1OC(CO)C(O)C(O)C1O (centres undefined) | inactive | inactive |  | 
35 | CCC(C)CNCC(=O)N1CCc2sccc2C1COc1cccc(C)c1 (centres undefined) | 9.2 µM (active) | 9.2 µM (active) |  | 
36 | Cc1ccc(C(C)C)c(O[C@@H]2O[C@H](CO)[C@@H](O)[C@H](O)[C@H]2O)c1 | inactive | inactive |  | 
37 | COc1cc(C)c(C(=O)O[C@H]2[C@@H](O)[C@H](n3ccc(=O)[nH]c3=O)O[C@@H]2CO)c(OC)c1 | inactive | inactive |  | 
38 | c1nc(NCC2CCOC2)c2cc(-c3ccc4c(c3)OCO4)ccc2n1 (centres undefined) | 20.6 µM (active) | 18.4 µM (active) |  | 

Row | Compound | Potency [1] | Potency [2] | viability (% of control) [1] | viability, % of control [2]
39 | CC(C)=CCC[C@](C)(O)[C@H]1CC[C@]2(C)[C@@H]1[C@H](O)CC1[C@@]3(C)CC[C@H](O)C(C)(C)[C@@H]3[C@@H](O[C@@H]3O[C@H](CO)[C@@H](O)[C@H](O)[C@H]3O[C@@H]3O[C@H](CO)[C@@H](O)[C@H](O)[C@H]3O)C[C@]12C (some centres undefined) | inactive | inactive |  | 
40 | CC(O)/C=C/C1(O)C(C)C(O[C@@H]2O[C@H](CO)[C@@H](O)[C@H](O)[C@H]2O)C(O)CC1(C)C (some centres undefined) | inactive | inactive |  | 
41 | COc1cc(O)cc(C)c1C(=O)O[C@H]1[C@@H](O)[C@@H](n2ccc(=O)[nH]c2=O)O[C@@H]1CO | inactive | inactive |  | 
42 | COc1cc(CO)ccc1O[C@@H]1O[C@H](CO)[C@@H](O)[C@H](O)[C@H]1O | inactive | inactive |  | 
43 | N#C[C@@H]1C[C@H](F)CN1C(=O)CNC1[C@H]2CN(C(=O)c3ccc(F)cc3)C[C@@H]12 (some centres undefined) | inactive | inactive |  | 
44 | CO/N=C(/C(=O)N[C@@H]1C(=O)N2C(C(=O)O)=C(CSC(=O)c3ccco3)CS[C@H]12)c1csc(N)n1 | inactive | inactive |  | 
45 | CN1c2c(nc(N)[nH]c2=O)NC[C@@H]1CNc1ccc(C(=O)N[C@@H](CCC(=O)O)C(=O)O)cc1 | inactive | inactive |  | 
46 | C=C1C[C@]23C[C@H]1CC[C@H]2C1=C[C@H]2OC(=O)[C@@](C)([C@H]1[C@@H]3C(=O)O)[C@H]2O | inactive | inactive |  | 
47 | CCC[C@@]1(CCc2ccccc2)CC(O)=C([C@H](CC)c2cccc(NS(=O)(=O)c3ccc(C(F)(F)F)cn3)c2)C(=O)O1 | 20.6 µM (active) | 23.1 µM (active) |  | 
48 | Cn1nnc(-c2ccc(-c3ccc(N4C[C@H](COP(=O)(O)O)OC4=O)cc3F)cn2)n1 | inactive | inactive |  | 
49 | CO[C@H]1C=C2C(CC[C@H](O[C@@H]3O[C@H](CO)[C@@H](O)[C@@H](O)[C@H]3O)C2(C)C)[C@]2(C)CC[C@]3(C)C([C@H](C)C(O)C(C=C(C)C)O[C@@H]4O[C@H](CO)[C@@H](O)[C@@H](O)[C@H]4O)CC[C@@]3(C)C12 (some centres undefined) |  |  | 86.9% [at 9.25 µM] (inactive) | 90.7% [at 9.25 µM] (inactive)
50 | Cc1cccc(Nc2cc(Cl)nc(SCC(=O)O)n2)c1C | inactive | inactive |  | 
51 | NCC(=O)O | inactive | inactive |  | 
52 | C=CC(=O)Nc1cc(-n2c(=O)ccc3cnc4ccc(-c5ccc(NS(C)(=O)=O)cc5)cc4c32)ccc1C | 1.16 µM (active) | 1.3 µM (active) |  | 
53 | COc1cc(CCc2ccccc2)c(C(=O)O)c2c1CC(C(C)(C)O)O2 (centres undefined) | inactive | 2.27 µM (active) |  | 
54 | CC1(C)CC[C@@]2(C(=O)O[C@@H]3O[C@H](CO)[C@@H](O)[C@H](O)[C@H]3O)C(C1)C1=CCC3[C@@]4(C)CC[C@@H](O[C@@H]5O[C@H](C(=O)O)[C@@H](O[C@@H]6OC[C@@H](O)[C@H](O)[C@H]6O)[C@H](O[C@@H]6OC[C@](O)(CO)[C@H]6O)[C@H]5O)C(C)(C)C4CC[C@@]3(C)[C@]1(C)C[C@H]2O (some centres undefined) |  |  | 11.6% [at 9.25 µM] (inactive) | 12% [at 9.25 µM] (inactive)
55 | COc1ccc(C[C@H](N)C(=O)N[C@@H]2[C@H](O)[C@H](n3cnc4c(N(C)C)ncnc43)O[C@@H]2CO)cc1 | 0.184 µM (active) | 0.184 µM (active) |  | 
56 | COc1cc(-c2cc(-c3cccc(O)c3)cnc2N)cc(OC)c1OC | 11.6 µM (active) | 9.2 µM (active) |  | 
57 | C=C1CC2C3(C)C=CC(=O)OC(C)(C)C3CC(OC(C)=O)C2(C)C2C(=O)OC(C)C(=O)C12C (centres undefined) | inactive | inactive |  | 
